# A selection: hits, their analogues and other compounds. The true share with any hit is near 1.2%.
# RGS4-Gao reg: human RGS4-Galphao interaction regulation | P09471 | Multiplexed bead flow cytometry, RGS4-Galphao binding; actives lie on both sides | binding response (% of control), % at 10 µM | 220,000 tested, 0.33% active; in the data active = binding response below about 49% or above about 150%; inactive = in between;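 also: fluorescent Galphao activated with aluminum fluoride binding bead-coupled RGS4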
# Target sequence (P09471 whole entry, looked up): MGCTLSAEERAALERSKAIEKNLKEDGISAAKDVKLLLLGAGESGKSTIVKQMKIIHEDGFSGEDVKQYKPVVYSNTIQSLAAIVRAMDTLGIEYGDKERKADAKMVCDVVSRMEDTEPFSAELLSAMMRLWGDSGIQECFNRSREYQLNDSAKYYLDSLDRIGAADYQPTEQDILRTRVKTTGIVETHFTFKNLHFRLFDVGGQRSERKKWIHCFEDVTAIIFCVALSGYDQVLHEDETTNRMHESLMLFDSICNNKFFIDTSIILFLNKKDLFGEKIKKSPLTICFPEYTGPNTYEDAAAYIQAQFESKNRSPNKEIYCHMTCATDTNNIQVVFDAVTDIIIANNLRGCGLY
# RGS16-Gao HTS: RGS16-Galphao interaction regulator (human). O15492+P09471. bead-based flow cytometry RGS16-Galphao binding, fluorescence; actives lie on both sides. binding response (% of control), % at 10 µM. 220,000 tested, 0.38% active;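 also: Galphao activated by GDP with aluminum fluoride before binding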
# Target sequence (O15492 whole entry, looked up): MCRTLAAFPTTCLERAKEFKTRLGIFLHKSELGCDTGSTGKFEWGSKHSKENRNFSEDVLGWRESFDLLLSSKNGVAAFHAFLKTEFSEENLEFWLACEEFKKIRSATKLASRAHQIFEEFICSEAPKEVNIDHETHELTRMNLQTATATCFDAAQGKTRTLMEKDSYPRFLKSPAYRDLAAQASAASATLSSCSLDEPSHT
# Target sequence (P09471 whole entry, looked up): as the sequence (P09471 whole entry, looked up) above
# RGS7-Gao: regulators of human RGS7-Galphao interaction. Multiplexed bead flow cytometry, RGS7-Galphao binding; actives lie on both sides. binding response (% of control), % at 10 µM. 220,000 tested, 0.35% active; in the data active = binding response below about 49% or above about 150%; inconclusive = no clear call, values can overlap the other calls; inactive = in between;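 also: fluorescent Galphao held in activated GDP-AlF4 state binding bead-coupled RGS7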
# RGS8-Gao reg: human RGS8-Galphao interaction regulation | multiplexed bead flow cytometry, RGS8-Galphao binding; actives lie on both sides | response (percent of control binding), % at 10 µM | AID 1423 | 220,000 tested, 0.34% active | P09471; in the data active = response below about 60% or above about 140%; inactive = in between;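 also: Galphao activated as the GDP aluminium fluoride complex binding bead-coupled RGS8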
# GSH fluor: compound fluoresces at 488/530 nm on GSH beads. fluorescence (KMESF) at 10 µM. 190,000 tested, 0.25% active. GSH beads flow cytometry, compound fluorescence 488/530 nm; hits give high values; in the data active = fluorescence above about 89;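 also: glutathione beads carrying GST-tagged Bcl family fusion proteins plus one bare bead set; values are compound well signal with DMSO vehicle wells as background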
# Avidin bead fluor: avidin bead compound fluorescence profile | fluorescence (KMESF) at 10 µM | Avidin beads, compound fluorescence 488/530 nm, flow cytometry; hits give high values | 220,000 tested, 0.38% active; in the data active = fluorescence above about 47
# RGS4-Gao HTS: modulates binding between human RGS4 and Galphao; shares compounds with RGS16-Gao HTS; multiplexed bead flow cytometry, RGS–Galpha-o binding; RGS4–Galpha-o binding response, % at 10 µM; 1,600 tested, 99% active; AID 1504;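 also: fluorescently labeled Galpha-o bound to GDP with aluminium fluoride binding biotinylated RGS beads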
# Biotin-avidin: counter-screen: compounds disrupting biotin binding to avidin beads; shares compounds with RGS16-Gao HTS; 1,700 tested, under 10 active; inhibition, % at 10 µM; streptavidin beads, fluorescein-biotin binding, flow cytometry;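 active = inhibition above 50%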;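 also: median green fluorescence of gated singlet beads compared with DMSO control wells; 0% = DMSO wells and 100% = complete loss of bead fluorescence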
# RGS8-Gao confirm: confirmation of regulators of human RGS8-Galphao interaction. bead-based flow cytometry RGS8-Galphao binding, fluorescence; actives lie on both sides. 1,700 tested, 3% active. binding response (% of control), % at 10 µM. AID 1836. shares compounds with RGS16-Gao HTS; in the data active = binding response below about 72% or above about 130%; inactive = in between;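 also: Galphao activated as GDP AlF4 complex before binding bead RGS8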
# RGS7-Gao single: confirmation of regulators of human RGS7-Galphao interaction; shares compounds with RGS16-Gao HTS; bead-based flow cytometry RGS7-Galphao binding; actives lie on both sides; response (percent of control binding), % at 10 µM; 1,700 tested, 7.8% active; in the data active = response below about 75% or above about 130%; inactive = in between;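 also: fluorescent Galphao activated with GDP and aluminum fluoride binding bead-coupled RGS7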
# RGS16-Gao conf: RGS16-Galphao interaction regulation, single point confirmation; response (% of control binding), % at 10 µM; shares compounds with RGS16-Gao HTS; 1,700 tested, 4% active; AID 1838; bead-based flow cytometry, RGS16-Galphao binding; actives lie on both sides; in the data active = response below about 74% or above about 130%; inactive = in between;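 also: Galphao activated as the GDP aluminium fluoride complex binding bead-coupled RGS16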
# RGS4-Gao single: confirmation of regulators of human RGS4-Galphao interaction; shares compounds with RGS16-Gao HTS; RGS4-Galphao binding, multiplexed bead flow cytometry; actives lie on both sides; binding response (% of control), % at 10 µM; 1,700 tested, 4% active; in the data active = binding response below about 74% or above about 130%; inactive = in between
# RGS19-Gao conf: confirmation of regulators of human RGS19-Galphao interaction; shares compounds with RGS16-Gao HTS; bead-based flow cytometry RGS19-Galphao binding; actives lie on both sides; AID 1841; 1,700 tested, 5% active; response (percent of control binding), % at 10 µM; in the data active = response below about 50% or above about 160%; inactive = in between;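 also: 100% = no compound control and 0% = blank background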
# * hit, by the source's call; ? = inconclusive; . = no result given; [ ] = another dose, or the depositor's remark. Unless noted, no rule for the calls is given here.
SMILES,RGS4-Gao reg,RGS16-Gao HTS,RGS7-Gao,RGS8-Gao reg,GSH fluor,Avidin bead fluor,RGS4-Gao HTS,Biotin-avidin,RGS8-Gao confirm,RGS7-Gao single,RGS16-Gao conf,RGS4-Gao single,RGS19-Gao conf
COc1ccc(CNC(=O)C2CCC(CNc3c(N4CCCCC4)c(=O)c3=O)CC2)cc1 (stereo unspecified),20*,14*,?,24*,.,0,.,1,107,111,106,108,100
COc1ccc(-n2c(C)cc(/C=C3/SC(=S)N(C)C3=O)c2C)cc1,-20*,-2.3*,-5.5*,2.9*,24,-3,.,3,99,104,98,98,103
COc1ccc(NC(=O)COC(C)=O)cc1Cl,104,100,103,102,10,3,.,.,.,.,.,.,.
COC(=O)CCC(=O)NNC(=O)c1ccc(Cl)cc1Cl,104,32,175*[activator],84,42,113*,104*,.,.,.,.,.,.
O=C(Nc1cccc(S(=O)(=O)N2CCOCC2)c1)c1ccc(N2CCOCC2)c([N+](=O)[O-])c1,100,106,97,101,10,11,.,.,.,.,.,.,.
CCOC(=O)COc1nc(-c2ccc(Cl)cc2)cc(-c2ccco2)c1C#N,177*[activator],155,?,110,.,82*,.,0,100,98,100,100,93
Cc1ccc(-c2nn(-c3ccccc3)cc2/C=C2\SC(=S)N(CC(=O)O)C2=O)cc1,95,49,?,99,.,8,.,.,.,.,.,.,.
N#Cc1ccc(/C=N/N=C(N)N)cc1,220*[activator],244*[activator],179*[activator],115,35,112*,.,2,103,101,96,101,63
COc1cccc(C2CCCN2Cc2nc(-c3cnccn3)no2)c1 (stereo unspecified),101,101,97,98,9,9,.,.,.,.,.,.,.
CC1CCCN(C(=O)C2CCN(CCCc3ccccc3)CC2)C1 (stereo unspecified),91,95,98,97,24,35,.,.,.,.,.,.,.
O=C(NCC(c1ccco1)N1CCCCC1)c1ccc2c(c1)S(=O)(=O)c1ccccc1C2=O (stereo unspecified),103,111,102,103,7,25,.,.,.,.,.,.,.
COc1ccc(NS(=O)(=O)c2cc([N+](=O)[O-])ccc2N/N=C\c2c(C)[nH]c3ccccc23)cc1,151*[activator],145,136,110,19,51*,.,0,101,159*[activator],117,128*[activator],199*[activator]
Clc1ccc(-c2nc(/C=N/N3CCOCC3)c3ccccn23)cc1,100,100,?,98,9,12,.,.,.,.,.,.,.
CC(=O)c1c(C(C)=O)c(C)n(NC(=O)c2ccc(Cl)cc2)c1C,194*[activator],174,163*[activator],108,21,71*,.,-1,109,112,110,112,124
NS(=O)(=O)c1ccc(CCNC(=O)C2CCC(Cn3c(=S)[nH]c4ccccc4c3=O)CC2)cc1 (stereo unspecified),22*,11*,17*,13*,14,2,.,1,103,105,105,103,101
Cc1cccc2sc(NC(=O)[C@@H]3CCCN3C(=O)c3cccs3)nc12,101,211*[activator],111,131,16,7,101*,-3,100,96,100,97,101
O=C(O)CNC(=O)CC1S/C(=N/N=C2/NC(=O)CS2)NC1=O (stereo unspecified),113,117,114,113,8,26,.,.,.,.,.,.,.
O=C(NCCCn1ccnc1)C(=O)Nc1ccccc1,95,105,98,100,13,12,.,.,.,.,.,.,.
COC(=O)c1c(C(=O)NCc2ccccc2)ncn1CC(O)COc1ccccc1 (stereo unspecified),58,-175*,86,96,15,9,58*,0,83,74*,80,79,75
Cc1cccc(-n2ncc3c(N4CCOCC4)ncnc32)c1,65,9,63,59*,17,3,65*,2,102,105,103,105,93
O=C1c2ccccc2NC(c2cccc(F)c2)N1Cc1ccco1 (stereo unspecified),43*,53,31*,51*,19,1,.,-1,100,103,100,101,102
Cc1ccc(NC(=O)COC(=O)CCc2nc3ccccc3c(=O)[nH]2)cc1Cl,99,119,98,104,34,9,.,.,.,.,.,.,.
COc1ccc(/C(O)=C2\C(=O)C(=O)N(Cc3ccco3)C2c2cc(OC)ccc2OC)cc1 (stereo unspecified),31*,21*,26*,24*,11,6,.,-1,100,102,101,100,94
CCC(C)(C)NC(=O)c1ccc(S(=O)(=O)N2CCCCCC2)cc1,96,104,103,101,9,15,.,.,.,.,.,.,.
COc1ccc(C)c2sc(NC(=O)C3=COCCO3)nc12,132,109,313*[activator],84,25,175*,132*,.,.,.,.,.,.
Cc1ccc(C2NCCS2)cc1 (stereo unspecified),104,98,105,74,9,4,.,.,.,.,.,.,.
O=C(CN1C(=O)CC(c2ccccc2)=Nc2ccccc21)NCc1ccco1,3.2*,-0.5*,1.6*,4.7*,29,-2,.,-2,102,102,102,102,94
CCOC(=O)CC(=O)CSCC(=O)Nc1ccc(C)cc1,47*,36,43*,57*,19,4,.,0,105,107,105,106,102
Oc1c(Br)cc(Br)cc1C=NCc1ccc(F)cc1,98,95,102,99,26,10,.,.,.,.,.,.,.
O=C(c1ccco1)N1CCN(c2ccc([N+](=O)[O-])c(N3CCOCC3)c2)CC1,43*,50,31*,51*,13,4,.,-2,100,61*,83,77,66
